Data reported in PubChem BioAssay (EPA / NIEHS).
Active and inactive are the calls of the source. Rule for the calls: active = hit-call score of the fitted dose curve at least 0.9, where 1 is the maximum; inactive = score below 0.9.

Read-out: cysteine-aspartic acid protease (CASP8), CASP8 (gene 841)
Assay: LTEA_HepaRG_CASP8: Life Technologies and Expression Analysis (LTEA) Assay for cysteine-aspartic acid protease (CASP8) using HepaRG (AID 2283480)
Settings: mRNA level, 48 h; actives raise or lower the signal
Summary of the method: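 Differentiated HepaRG cells in serum-free induction medium, 48 h exposure, eight-point half-log series from 100 uM in 0.5% DMSO, duplicates. CASP8 mRNA by qRT-PCR, normalized to ACTB, GAPDH, POLR2A; bidirectional fit versus DMSO.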

SMILES | outcome | AC50
COP(=O)(NC(C)=O)SC (centres undefined) | inactive | 
CSc1nc(NC(C)C)nc(NC(C)C)n1 | inactive | 
COP(=O)(OC)OC(Br)C(Cl)(Cl)Br (centres undefined) | inactive | 
CC(=NC#N)N(C)Cc1ccc(Cl)nc1 | inactive | 
CN1COCN(Cc2cnc(Cl)s2)C1=N[N+](=O)[O-] | inactive | 
COc1ccc(C(=CC(=O)N2CCOCC2)c2ccc(Cl)cc2)cc1OC | inactive | 
CNC(=O)ON=C(C)SC | inactive | 
CCOP(=S)(OCC)SCCSCC | inactive | 
COP(=O)(OC)C(O)C(Cl)(Cl)Cl (centres undefined) | inactive | 
CCOP(=O)(OCC)Oc1cc(C)nc(C(C)C)n1 | inactive | 
CCC(CC)Nc1c([N+](=O)[O-])cc(C)c(C)c1[N+](=O)[O-] | inactive | 
CCOP(=S)(OCC)Oc1ccc([N+](=O)[O-])cc1 | inactive | 
CC(C1CC1)C(O)(Cn1cncn1)c1ccc(Cl)cc1 (centres undefined) | inactive | 
CNC(=O)ON=C(SC)C(=O)N(C)C |  | 369 nM (active)
CNC(=O)Oc1cccc2c1OC(C)(C)O2 | inactive | 
CCc1cnc(C2=NC(C)(C(C)C)C(=O)N2)c(C(=O)O)c1 (centres undefined) | inactive | 
Cc1cc(C2CC2)nc(Nc2ccccc2)n1 | inactive | 
CCCSP(=O)(OCC)SCCC | inactive | 
COc1cc(OC)nc(Sc2cccc(Cl)c2C(=O)O)n1 | inactive | 
CC1(C(=O)Nc2ccc(O)c(Cl)c2Cl)CCCCC1 | inactive | 
CSc1nnc(C(C)(C)C)c(=O)n1N | inactive | 
CCC(=O)Nc1ccc(Cl)c(Cl)c1 | inactive | 
CCOP(=O)(NC(C)C)Oc1ccc(SC)c(C)c1 (centres undefined) | inactive | 
CC1=NNC(=O)N(/N=C/c2cccnc2)C1 | inactive | 
